# Data: PubChem BioAssay (Tox21)
# Inconclusive results are not listed. A call without a number means that no potency is given here. Unmarked numbers belong to inactive results. The source made the active and inactive calls. Unless noted, calls come from the whole dose curve; as a rule, active = well fitted curve in the direction sought with a large enough effect in the repeat runs; inconclusive = weak or mixed curves; inactive = no such curve, though single readings can be large; an effect the other way counts as inactive or inconclusive. Starred links: 1 amine or outer side, 2 acyl side, 3 side chain; linkers in the order of their positions; H or OH if unused. Positions of bridges follow the written chain, without caps; N, C: chain ends. Non-standard residues stand in square brackets, D forms with d. Residues, ends and D or L forms follow the SMILES beside them. *: point of attachment. X5 = NC1=N[C@@H]([C@H](N[*:1])C(=O)[*:2])C[C@H](O)N1; ΔAla(Z-3-ureido) = NC(=O)N/C=C(\N)C(=O)O; β3hOrn = NCCC[C@H](N)CC(=O)*; Dap = NC[C@H](N)C(=O)O
# Tests used:
# [1] = qHTS assay to identify aromatase inhibitors - cell viability counter screen (AID 743084);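 note: cells stimulated with testosterone during compound exposure; nearly all actives have a fitted effect of over 55% in size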; note: potency is the fitted concentration of half-maximal effect
# [2] = molecular target: Aryl hydrocarbon receptor (Homo sapiens) (UniProt P35869); test: qHTS assay to identify small molecule that activate the aryl hydrocarbon receptor (AhR) signaling pathway (AID 743085);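 note: HG2L7.5c1 human HepG2 liver cells with stably integrated DRE-driven firefly reporter; series mostly up to about 70 µM; nearly all actives have a fitted effect of over 15% in size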
# Aryl hydrocarbon receptor (Homo sapiens), sequence (P35869 whole entry, looked up): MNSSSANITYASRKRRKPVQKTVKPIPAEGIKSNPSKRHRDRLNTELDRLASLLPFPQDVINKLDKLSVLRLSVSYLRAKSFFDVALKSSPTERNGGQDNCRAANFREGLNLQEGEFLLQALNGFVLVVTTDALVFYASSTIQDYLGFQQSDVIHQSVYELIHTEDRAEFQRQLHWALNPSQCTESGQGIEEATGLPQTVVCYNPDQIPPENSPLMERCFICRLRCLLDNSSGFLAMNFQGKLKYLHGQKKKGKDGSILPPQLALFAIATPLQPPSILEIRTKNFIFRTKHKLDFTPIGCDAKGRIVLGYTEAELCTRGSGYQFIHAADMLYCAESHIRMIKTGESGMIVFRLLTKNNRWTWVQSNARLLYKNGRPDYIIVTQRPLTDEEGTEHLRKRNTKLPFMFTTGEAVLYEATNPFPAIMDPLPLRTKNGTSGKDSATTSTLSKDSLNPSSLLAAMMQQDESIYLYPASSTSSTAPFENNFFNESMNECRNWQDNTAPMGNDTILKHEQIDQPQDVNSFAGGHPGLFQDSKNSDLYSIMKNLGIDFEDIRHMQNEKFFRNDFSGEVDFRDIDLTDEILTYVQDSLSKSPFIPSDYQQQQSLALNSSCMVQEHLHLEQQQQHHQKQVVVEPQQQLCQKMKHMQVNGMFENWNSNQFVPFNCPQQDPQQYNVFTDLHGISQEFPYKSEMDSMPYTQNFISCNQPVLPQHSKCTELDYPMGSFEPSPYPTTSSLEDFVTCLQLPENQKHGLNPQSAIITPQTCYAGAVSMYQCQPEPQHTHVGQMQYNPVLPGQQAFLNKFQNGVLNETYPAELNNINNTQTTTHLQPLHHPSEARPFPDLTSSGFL
# In short: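 HepG2 cells stably carrying a 20-DRE firefly luciferase reporter (HG2L7.5c1) treated with compound for 24 hr at 37C. Luciferase read by ONE-Glo luminescence, with CellTiter-Fluor viability read first.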
# [3] = qHTS assay to identify small molecule that activate the aryl hydrocarbon receptor (AhR) signaling pathway - cell viability counter screen (AID 743086); note: nearly all actives have a fitted effect of over 45% in size; note: potency is the fitted concentration of half-maximal effect
# In short: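 HepG2-AhR-luc (HG2L7.5c1) cells, 4000/well, were preincubated 5 h at 37C, exposed to compound in qHTS format for 24 hr at 37C, then given CellTiter-Fluor for 30 min; viability was read as fluorescence in the reporter wells.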
# [4] = molecular target: Peroxisome proliferator-activated receptor gamma (Homo sapiens) (UniProt P37231); test: qHTS assay to identify small molecule agonists of the peroxisome proliferator-activated receptor gamma (PPARg) signaling pathway (AID 743094; active = well fitted activation curve with a large enough effect in the signal ratio in the repeat runs, not every such curve was filed as active; the % refers to the signal ratio)
# Peroxisome proliferator-activated receptor gamma (Homo sapiens), sequence (P37231 whole entry, looked up): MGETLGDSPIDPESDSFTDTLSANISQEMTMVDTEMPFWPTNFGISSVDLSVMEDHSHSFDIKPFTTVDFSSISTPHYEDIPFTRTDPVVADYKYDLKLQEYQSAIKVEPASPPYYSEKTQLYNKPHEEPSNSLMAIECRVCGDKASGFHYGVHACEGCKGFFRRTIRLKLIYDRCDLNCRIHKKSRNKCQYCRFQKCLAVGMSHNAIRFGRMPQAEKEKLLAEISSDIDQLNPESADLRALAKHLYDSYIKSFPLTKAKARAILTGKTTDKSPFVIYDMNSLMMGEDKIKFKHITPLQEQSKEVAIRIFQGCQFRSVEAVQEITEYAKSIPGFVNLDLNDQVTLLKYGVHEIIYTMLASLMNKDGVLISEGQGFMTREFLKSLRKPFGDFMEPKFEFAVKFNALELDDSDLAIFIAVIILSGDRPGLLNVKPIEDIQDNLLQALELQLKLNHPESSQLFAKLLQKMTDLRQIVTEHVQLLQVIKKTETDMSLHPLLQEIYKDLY
# In short: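 HEK293H PPARg-bla cells, 5 h settle at 37C/5% CO2; compound (DMSO) 17 h, 37C; B/G FRET substrate 1 h RT; fluorescence intensity read-out. qHTS format.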
# [5] = qHTS assay to identify small molecule phospholipidosis (PLD) inducers (AID 1259344; active = well fitted curve in the direction sought with a large enough effect; an effect the other way counts as inactive or inconclusive)
# In short: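 After 4 h attachment on collagen I, HepG2 cells were dosed with compound alongside LipidTOX Red, kept 24 h at 37 C, fixed, and imaged for lamellar phospholipid pits.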
Compound,Potency [1],Potency [2],Potency [3],Potency [4],Potency [5],PLD induction [5]
Cn1nnnc1SCC1=C(C(=O)O)N2C(=O)[C@@H](NC(=O)[C@H](OC=O)c3ccccc3)[C@H]2SC1,inactive,inactive,inactive,inactive,inactive,–
CCCCCCCCCCCCCCCC(=O)OC[C@@H](NC(=O)C(Cl)Cl)[C@H](O)c1ccc([N+](=O)[O-])cc1,inactive,inactive,inactive,inactive,inactive,–
COc1ccc(CCNCC(O)COc2cccc(C)c2)cc1OC (configuration not stated),inactive,inactive,inactive,inactive,inactive,–
CS(=O)(=O)OCCCNCCCOS(C)(=O)=O,inactive,inactive,inactive,–,inactive,–
CCC(C)C(C(=O)OCC[N+](C)(CC)CC)c1ccccc1 (configuration not stated),inactive,inactive,inactive,–,inactive,–
CCCCCCCCCCCCCCCCCCOP(=O)([O-])OC1CC[N+](C)(C)CC1,inactive,inactive,inactive,inactive,inactive,–
CCCCOC(=O)C(=O)Nc1cccc(-c2nn[nH]n2)c1,inactive,inactive,inactive,inactive,inactive,–
CCOC(=O)[C@H](CCc1ccccc1)N[C@H]1CCCN2CCC[C@@H](C(=O)O)N2C1=O,inactive,inactive,inactive,inactive,inactive,–
Cc1onc(-c2ccccc2)c1C(=O)N[C@@H]1C(=O)N2[C@@H]1SC(C)(C)[C@@H]2C(=O)O,inactive,inactive,inactive,inactive,–,-3.09% [at 7.66 µM]
CCOC(=O)[C@H](CCc1ccccc1)N[C@@H](C)C(=O)N1CC2(C[C@H]1C(=O)O)SCCS2,inactive,inactive,inactive,inactive,inactive,–
CCN(CC)c1ccc(C(=C2C=CC(=[N+](CC)CC)C=C2)c2ccccc2)cc1,7.5 µM (active),inactive,5.96 µM (active),–,inactive,–
CC1(C)S[C@@H]2[C@H](NC(=O)[C@H](N)c3ccccc3)C(=O)N2[C@H]1C(=O)OCOC(=O)[C@@H]1N2C(=O)C[C@H]2S(=O)(=O)C1(C)C,inactive,inactive,inactive,–,inactive,–
CCOC(=O)CCC(=O)O[C@H]1[C@H](O[C@@H]2[C@@H](C)[C@H](O[C@H]3C[C@@](C)(OC)[C@@H](O)[C@H](C)O3)[C@@H](C)C(=O)O[C@H](CC)[C@@](C)(O)[C@H](O)[C@@H](C)C(=O)[C@H](C)C[C@@]2(C)O)O[C@H](C)C[C@@H]1N(C)C,inactive,inactive,inactive,inactive,inactive,–
CCCC(CCC)C(N)=O,inactive,inactive,inactive,inactive,–,0.287% [at 7.66 µM]
O=C1O[C@H]2[C@H](O)[C@@H]1OC(O)[C@H]2O (some centres not stated),inactive,inactive,inactive,inactive,inactive,–
CC(C(=O)O)c1ccc(C2CCCCC2)c2ccccc12 (configuration not stated),inactive,inactive,inactive,–,–,0.703% [at 7.66 µM]
CC#CCC(C)[C@H](O)/C=C/[C@@H]1[C@H]2c3cccc(CCCC(=O)O)c3O[C@H]2C[C@H]1O (some centres not stated),inactive,inactive,inactive,–,inactive,–
O=S(O)CNc1ccc(S(=O)(=O)c2ccc(NCS(=O)O)cc2)cc1,inactive,inactive,inactive,inactive,inactive,–
Cc1cccc(C)c1N(CCCc1cccnc1)C(=O)C(C)N (configuration not stated),inactive,inactive,inactive,inactive,–,-1.49% [at 1.53 µM]
Cc1c(O)cc2c(c1C)O[C@](C)(CCC[C@H](C)CCC[C@H](C)CCCC(C)C)CC2,inactive,inactive,inactive,inactive,inactive,–
CC(C)(C)NC(=O)[C@H]1CC[C@H]2[C@@H]3CC=C4C=C(C(=O)O)CC[C@]4(C)[C@H]3CC[C@]12C,inactive,inactive,inactive,–,inactive,–
C[N+](C)(CCCCCC[N+](C)(C)C1c2ccccc2-c2ccccc21)C1c2ccccc2-c2ccccc21,inactive,inactive,inactive,inactive,inactive,–
C[C@H](CSC(=O)c1ccccc1)C(=O)N1C[C@@H](Sc2ccccc2)C[C@H]1C(=O)O,inactive,inactive,inactive,inactive,inactive,–

Compound,Potency [1],Potency [2],Potency [3],Potency [4],Potency [5],PLD induction [5]
N[C@H](CCC(=O)O)C(=O)O,inactive,inactive,inactive,inactive,–,0.563% [at 7.66 µM]
NCCC[C@H](N)C(=O)O,inactive,inactive,inactive,inactive,inactive,–
O=P(O)(O)C(Sc1ccc(Cl)cc1)P(=O)(O)O,inactive,inactive,inactive,–,inactive,–
NCCCNCCCCNC(=O)C(O)NC(=O)CCCCCCN=C(N)N (configuration not stated),inactive,inactive,inactive,inactive,–,-1.69% [at 7.66 µM]
CCNC(=O)[C@@H]1CCCN1C(=O)[C@H](CCCN=C(N)N)NC(=O)[C@H](CC(C)C)NC(=O)[C@@H](CC(C)C)NC(=O)[C@H](Cc1ccc(O)cc1)NC(=O)[C@H](CO)NC(=O)[C@H](Cc1c[nH]c2ccccc12)NC(=O)[C@H](Cc1cnc[nH]1)NC(=O)[C@@H]1CCC(=O)N1,inactive,inactive,inactive,inactive,inactive,–
Nc1ccn(C[C@@H](CO)OCP(=O)(O)O)c(=O)n1,inactive,inactive,inactive,inactive,–,-2.23% [at 7.66 µM]
C[C@@H]1C/C=C/C=C/C=C/C=C/[C@H](O[C@@H]2O[C@H](C)[C@@H](O)[C@H](N)[C@@H]2O)C[C@@H]2O[C@](O)(C[C@@H](O)C[C@H]3O[C@@H]3/C=C/C(=O)O1)C[C@H](O)[C@H]2C(=O)O,inactive,inactive,inactive,inactive,inactive,–
CC1(C)S[C@@H]2[C@H](NC(=O)Cc3ccccc3)C(=O)N2[C@H]1C(=O)O,inactive,inactive,inactive,inactive,inactive,–
CC(=O)N[C@@H](CC(=O)N[C@@H](CCC(=O)O)C(=O)O)C(=O)O,inactive,inactive,inactive,inactive,inactive,–
O=S(=O)(O)Oc1ccc(C(c2ccc(OS(=O)(=O)O)cc2)c2ccccn2)cc1,inactive,inactive,inactive,inactive,inactive,–
CC[C@H](CC[C@@H](C)[C@H]1CC[C@H]2[C@@H]3CC=C4C[C@@H](O)CC[C@]4(C)[C@H]3CC[C@]12C)C(C)C,inactive,inactive,inactive,inactive,inactive,–
CC(=O)O[C@H]1CC[C@@]2(C)C(=CC[C@H]3[C@@H]4CC[C@H](C(C)=O)[C@@]4(C)CC[C@@H]32)C1,inactive,inactive,inactive,inactive,–,6.8% [at 7.66 µM]
CN=C(NC)NCc1ccccc1,inactive,inactive,inactive,inactive,inactive,–
C[C@H](/C=C/[C@H](C)C(C)(C)O)[C@H]1CC[C@H]2/C(=C/C=C3C[C@@H](O)C[C@H](O)C3)CCC[C@]12C,inactive,inactive,inactive,inactive,inactive,–
C=C1CC2C3CCC4=CC(=O)C=C[C@]4(C)[C@@]3(F)[C@@H](O)C[C@]2(C)[C@@]1(O)C(=O)COC(C)=O (some centres not stated),inactive,inactive,inactive,inactive,–,-8.32% [at 7.66 µM]
N[C@@H](C(=O)N[C@@H]1C(=O)N2C(C(=O)O)=C(Cl)CC[C@H]12)c1ccccc1,inactive,inactive,inactive,inactive,inactive,–
NCCC[C@H](N)CC(=O)N[C@H]1CNC(=O)[C@H]([C@H]2C[C@H](O)NC(N)=N2)NC(=O)/C(=C/NC(N)=O)NC(=O)[C@H](CO)NC(=O)[C@H](CO)NC1=O (β3hOrn-[Dap]SS[ΔAla(Z-3-ureido)][X5]; lactam 1-C),inactive,inactive,inactive,inactive,inactive,–
CCOC(=O)Cc1cccc(-c2cc(CCCCCCc3ccc(O[C@H]4O[C@H](COC(C)=O)[C@@H](OC(C)=O)[C@H](OC(C)=O)[C@@H]4OC(C)=O)c(-c4cccc(CC(=O)OCC)c4)c3)ccc2O[C@H]2O[C@H](COC(C)=O)[C@@H](OC(C)=O)[C@H](OC(C)=O)[C@@H]2OC(C)=O)c1,inactive,inactive,inactive,inactive,inactive,–
CCC(C)(C)OC(=O)N[C@@H](Cc1c[nH]c2ccccc12)C(=O)N[C@@H](CCSC)C(=O)N[C@@H](CC(=O)O)C(=O)N[C@@H](Cc1ccccc1)C(N)=O,inactive,inactive,inactive,inactive,inactive,–
CC(=O)OC[C@H]1O[C@@H](O[C@H]2[C@H](O)[C@@H](OC(=O)c3ccccc3C(=O)O)[C@H](O)O[C@@H]2COC(C)=O)[C@H](O)[C@@H](OC(=O)c2ccccc2C(=O)O)[C@@H]1O,inactive,inactive,inactive,inactive,–,5.14% [at 0.306 µM]
C/C(=C(\CCOC(=O)c1ccccc1)SS/C(CCOC(=O)c1ccccc1)=C(/C)N(C=O)Cc1cnc(C)nc1N)N(C=O)Cc1cnc(C)nc1N,inactive,inactive,inactive,inactive,inactive,–
CCCCCCCCCCCCCCCCCC(=O)OCCO,inactive,inactive,inactive,inactive,inactive,–
